High-throughput results as filed in PubChem BioAssay.
Most compounds without a hit are left out; they make up all but 6.6% or so of the library.
GRIN3A LBD mod – binders of NR3A ligand-binding domain, primary screen, biophysical, differential scanning fluorimetry, uHTS; Tm shift relative to glycine control, % at 25 µM; NR3A LBD differential scanning fluorimetry, Tm shift; 0% = protein alone, 100% = glycine-bound protein; Glutamate receptor ionotropic, NMDA 3A (GRIN3A) ligand-binding domain; hit rate 2.5% among 340,000;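 active = melting temperature shift of at least 10% of the positive control shift, at one fixed dose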
Mdm2-MdmX inh – inhibitors of human Mdm2-MdmX association, primary screen, cell-based, luminescence, split luciferase, SaOS-2, uHTS. Protein Mdm4 (Homo sapiens) + E3 ubiquitin-protein ligase Mdm2 (Homo sapiens), …. SaOS-2 split-luciferase Mdm2/MdmX complementation. inhibition, % at 8 µM. hit rate 3% among 330,000. AID 485346, 2010;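 active = inhibition of at least 50% at 8 µM in the primary screen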
MPTP block – mitochondrial permeability transition pore inhibitors, primary screen, biochemical, isolated mouse mitochondria, absorbance; inhibition, % at 10 µM; Ca2+ swelling absorbance, 30 min; AID 602449, 2012; hit rate 1.4% among 360,000;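 active = inhibition of 50% or more, scaled per plate between neutral and stimulator controls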;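 also: 0% = DMSO wells given calcium and 100% = 1 mM EGTA wells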
Beta cell apopt – inhibitors of cytokine-induced beta cell apoptosis, primary screen, luminescence. INS-1E cytokine-induced death, ATP luminescence, 48 h; percent of positive-control rescue, neutral wells zero. protection from apoptosis, % (concentration not given with the values). hit rate 0.8% among 300,000;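 active = Every replicate reaches about 75%, or at least half do and their mean reaches it too, limit read from the data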;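 also: 0% = cytokine-treated negative control wells and 100% = positive control rescue; higher means more ATP so stronger rescue from cytokine killing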
Gli-Sufu antag – Gli-Sufu pathway antagonists, primary screen, luciferase luminescence, Sufu-KO-LIGHT cells, uHTS. Sufu-KO-LIGHT fibroblasts, Gli luciferase reporter luminescence. AID 588413, 2011. inhibition, % at 5 µM. hit rate 0.74% among 340,000;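 active = inhibition above about 55%, limit read from the data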;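 also: 0% = DMSO-treated cells and 100% = wells with medium but no cells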
CSC inhib – cancer stem cell viability inhibitors, primary screen, luminescence | cancer stem cell-like cells viability | inhibition, % at 7.5 µM | hit rate 1.1% among 300,000 | AID 2717, 2010; in the data active = inhibition above about 75%; tested in HMLE shEcad cells
Gli-Sufu confirm – Gli-SUFU pathway antagonists, confirmation, single concentration, luciferase luminescence, Sufu-KO-LIGHT cells; inhibition, % at 5 µM; AID 602428, 2012; hit rate 40% among 2,500; Gli luciferase reporter; shares compounds with Gli-Sufu antag;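 active = mean inhibition at 5 µM reaching about 45%, limit read from the data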;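 also: plate controls were DMSO-treated cells for no effect and wells lacking cells for full effect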
SufuKO cytotox – cytotoxicity in Sufu-KO-LIGHT cells, confirmation, cytotoxicity control for Gli-SUFU antagonist project, cell-based, ATP luminescence, single concentration; cytotoxicity, % at 5 µM; hit rate 32% among 2,500; shares compounds with Gli-Sufu antag;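 active = mean cytotoxicity at 5 µM above about 25%, limit read from the data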;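 also: cells exposed to compound overnight for roughly 16 to 18 hours; plate controls were DMSO wells with cells for no effect and medium without cells for full effect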
Wnt3a counter – Wnt3a reporter signal inhibition, confirmation, counter-screen for Gli-SUFU antagonist project, Wnt-LIGHT cells, luminescence, single concentration | shares compounds with Gli-Sufu antag | Wnt3a-driven luciferase reporter | inhibition, % at 6.25 µM | hit rate 20% among 2,500;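 active = mean inhibition above about 25%, limit read from the data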
An asterisk follows results filed as active; . = no result given.

SMILES | GRIN3A LBD mod | Mdm2-MdmX inh | MPTP block | Beta cell apopt | Gli-Sufu antag | CSC inhib | Gli-Sufu confirm | SufuKO cytotox | Wnt3a counter
C=CCn1c(SCn2nnc3ccccc3c2=O)nc2scc(-c3cccs3)c2c1=O | -1 | 13 | 0 | 3 | 52 | 48 | 14 | 21 | 0
O=C(N[C@@H]1C/C=C\C[C@@H](CC(=O)N(CCO)Cc2ccccc2)C(=O)N[C@@H](c2ccccc2)COC1=O)OCC1c2ccccc2-c2ccccc21 | -4 | -19 | 1 | 42 | 56* | . | 56* | 18 | -68
COc1ccc(N(C(=O)CNC(=O)c2ccco2)C(C(=O)NC2CCCC2)c2ccco2)cc1 (centres undefined) | 1 | 10 | -2 | -6 | 21 | -7 | . | . | .
COCCNC(=O)C1(C)CCN(C(=O)c2cc(C(C)(C)C)nn2C)C1 (centres undefined) | . | . | 0 | . | . | . | . | . | .
CN1CCC(=C2c3ccccc3CC(=O)c3sccc32)CC1 | 0 | 26 | 14 | -9 | 10 | -15 | 24 | 5 | 7
C=CCNC(=O)c1ccccc1NC(=O)C1CCN(S(=O)(=O)c2ccc(SC)cc2)CC1 | 1 | -3 | -1 | 2 | 66* | 9 | 10 | 5 | -43
CCCc1nc(C)cc(N2CCN(c3ccccc3)CC2)n1 | -8 | -29 | 0 | -4 | . | 24 | . | . | .
COc1ccc2[nH]c(=O)c(CN(C(=O)c3cccnc3)c3ccc(C)cc3)cc2c1 | -1 | 19 | 0 | -1 | 83* | -7 | 17 | 5 | -7
Cc1ccc(C(=O)O/N=C2\CCSc3ccc(C)cc32)cc1 | 2 | -10 | 1 | . | 5 | -10 | . | . | .
NC(=O)CC(NC(=O)c1ccccc1)c1ccc(N2CCC(Cc3ccccc3)CC2)c([N+](=O)[O-])c1 (centres undefined) | -6 | 22 | -1 | -31 | 63* | -11 | 54* | 27* | 11
CC(C)Cn1c(N)c(C(=O)COC(=O)C2Cc3ccccc3CN2S(C)(=O)=O)c(=O)n(C)c1=O (centres undefined) | -2 | 11 | 0 | 27 | 56* | 47 | 61* | 31* | 8
CCN(C(=O)CSc1nnc(-c2ccncc2)n1Cc1ccccc1)C1CCS(=O)(=O)C1 (centres undefined) | 0 | -24 | 0 | -2 | 58* | -10 | 15 | 19 | -6
COc1ccc(C2CC(c3ccccc3O)=NN2c2ccccc2)cc1 (centres undefined) | 0 | 2 | 0 | 2 | 0 | 3 | . | . | .
COc1cc(NC(=O)Cn2nc(Cc3cccnc3)c3ccccc3c2=O)cc(OC)c1OC | -4 | -23 | 0 | -7 | 0 | -6 | . | . | .
O=C(Nc1ccc2c(c1)OCO2)c1cc(C2CCCCN2C(=O)c2ccc3c(c2)CCO3)on1 (centres undefined) | . | . | -1 | . | . | . | . | . | .
COc1ccc(-c2c[n+]3c(n2-c2ccccc2)CCCCC3)cc1 | 0 | 11 | 1 | 115* | 84* | 27 | 85* | 35* | 34*
CCCn1c(=O)c(C(=O)NCc2ccco2)c(O)c2ccccc21 | 4 | -8 | 3 | -2 | -17 | -8 | . | . | .
FC(F)(F)c1cccc(N2CCN(C(=S)NC3CCCC3)CC2)c1 | -1 | 9 | -3 | -1 | -20 | -7 | . | . | .
CCn1cc(C(=O)NCCN(C)CCc2ccccc2)c(=O)c2cc(S(=O)(=O)N(C)C)ccc21 | -1 | 24 | 2 | -1 | 69* | -3 | 24 | 0 | -2
CC12CCCCN1CCCc1c2[nH]c2ccccc12 (centres undefined) | 3 | -12 | 0 | -2 | 58* | 1 | 33 | 50* | -11
Cc1cc(C(=O)NCc2ccccc2)no1 | -1 | -1 | 0 | -3 | 89* | 3 | 23 | 19 | -9
